The record followed here is the supplement of paper PMC10849652.

Targets with a hit are over-represented here; the source holds about 7,900 in all. About 0.6% of all pairs of compound and target were hits. A number with no mark means an inactive call.

Assay in all cases: log2 fold change, soluble protein after heating vs DMSO (PISA); higher = thermal stabilisation; K562 cells, 10 uM, 30 min; active = over 0.2 and 3.5 SD of the protein, either way, in both replicates (recomputed)
Compound in experiment [1]: CC1=C(C=C(C=C1)NC(=O)C2=CC(=CC=C2)C(C)(C)C#N)NC3=CC4=C(C=C3)N=CN(C4=O)C
An outline of the steps: (§1)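 K562 cells at 2×10^6 cells/mL were treated for 30 min with 10 μM compound, and aliquots were heated for 3 min over 48°C-58°C before pooling. Extraction used PBS with 0.5% NP-40 at 4°C, and soluble protein was the supernatant after 21,000xg for 90 min, measured by TMTpro 16plex LC-MS/MS with channel sums equalised. Thermal stability values, relative to control samples and from duplicates, are log2 fold changes.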

Compound in experiment [2]: CC1=C(C=C(C=C1)NC(=O)C2=CC(=CC=C2)N(C)C)NC(=O)C3=CC=C(C=C3)O
A digest of the protocol:
as §1

Compound in experiment [3]: CC1=CC=C(C=C1)SC2=C3C=C(SC3=CN=C2)C(=O)N
A digest of the protocol: as §1

Compound in experiment [4]: CC1=NC(=CC=C1)C2=C(N=C(N2)C(C)(C)C)C3=CC4=NC=CN=C4C=C3
An outline of the steps:
as §1

Compound in the next experiment: CCCCN(Cc1ccc(C(=O)NO)cc1)C(=O)Nc1ccccc1 [Nexturastat A]
A digest of the protocol:
as §1

Compound in another experiment: CCCS(=O)(=O)Nc1ccc(F)c(C(=O)c2c[nH]c3ncc(-c4ccc(Cl)cc4)cc23)c1F [vemurafenib]
An outline of the steps:
as §1

Compound in experiment [5]: CCCS(=O)(=O)Nc1ccc(F)c(C(=O)c2c[nH]c3ncc(Cl)cc23)c1F
A digest of the protocol:
as §1

Compound in experiment [6]: CCCc1cc(C)[nH]c(=O)c1CNC(=O)c1cc(-c2ccnc(N3CCN(C)CC3)c2)cc2c1cnn2C(C)C
A digest of the protocol: as §1

Compound in a further experiment: CCN(CC)Cc1ccc2cc(COC(=O)Nc3ccc(C(=O)NO)cc3)ccc2c1 [givinostat]
An outline of the steps: as §1

Compound in a further experiment: CCN(CCCOc1ccc2c(Nc3cc(CC(=O)Nc4cccc(F)c4)[nH]n3)ncnc2c1)CCOP(=O)(O)O [barasertib]
A digest of the protocol:
as §1

Compound in experiment [7]: CC[C@@H]1C(=O)N(C)c2cnc(Nc3ccc(C(=O)NC4CCN(C)CC4)cc3OC)nc2N1C1CCCC1
A digest of the protocol: as §1

Compound in the next experiment: CC[C@@H]1C(=O)N(C)c2cnc(Nc3ccc(C(=O)N[C@H]4CC[C@H](N5CCN(CC6CC6)CC5)CC4)cc3OC)nc2N1C(C)C [volasertib]
An outline of the steps:
as §1

Compound in experiment [8]: CC[C@H](C)N1C=C(C2=C(C=C(C=C21)C3=CN=C(C=C3)N4CCNCC4)C(=O)NCC5=C(C=C(NC5=O)C)C)C
A digest of the protocol: as §1

Compound in the next experiment: CC[C@H](C)[C@@H](C(=O)N[C@@H]([C@@H](C)O)C(=O)N[C@@H](CC(C)C)C(=O)[C@]1(CO1)C)NC(=O)[C@H]([C@@H](C)CC)N(C)C(=O)C [epoxomicin]
An outline of the steps: as §1

Compound in experiment [9]: CCn1c(C(=O)N(C2CC2)C2CC2)cc2c3c(ncn3C)c(Nc3cc(C)n(C)n3)nc21
A digest of the protocol:
as §1

Compound in experiment [10]: CCn1cc(-c2ccnc3[nH]c(-c4cccc(CN(C)C)c4)cc23)c(-c2ccc(NC(=O)N(C)C)cc2)n1
An outline of the steps:
as §1

Compound in experiment [11]: CN(C)CC(=O)Nc1ccc2[nH]c(=O)c3ccccc3c2c1
A digest of the protocol:
as §1

Compound in a further experiment: CN(CCOC1=CC=C(C=C1)C[C@H]2C(=O)NC(=O)S2)C3=CC=CC=N3 (racemic) [rosiglitazone]
A digest of the protocol:
as §1

Compound in experiment [12]: CN1C2=C(C3=C1C(=O)N(N=C3)CC4=CC(=CC=C4)N)SC(=C2)S(=O)C
An outline of the steps:
as §1

Compound in experiment [13]: CN1CCC(CNc2ccc3ncc(-c4cccc(OC(F)(F)F)c4)n3n2)CC1
A digest of the protocol: as §1

Sequence of UniProt P15559 (P15559 whole entry, looked up): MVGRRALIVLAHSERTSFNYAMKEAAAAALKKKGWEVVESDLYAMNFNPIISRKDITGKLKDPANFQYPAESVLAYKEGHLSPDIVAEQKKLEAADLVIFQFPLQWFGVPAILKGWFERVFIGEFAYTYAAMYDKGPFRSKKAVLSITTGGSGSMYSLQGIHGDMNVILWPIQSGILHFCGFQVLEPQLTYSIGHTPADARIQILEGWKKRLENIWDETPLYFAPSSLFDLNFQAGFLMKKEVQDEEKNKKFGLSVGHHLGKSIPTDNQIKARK
Sequence of UniProt Q9BZF1 (Q9BZF1 whole entry, looked up): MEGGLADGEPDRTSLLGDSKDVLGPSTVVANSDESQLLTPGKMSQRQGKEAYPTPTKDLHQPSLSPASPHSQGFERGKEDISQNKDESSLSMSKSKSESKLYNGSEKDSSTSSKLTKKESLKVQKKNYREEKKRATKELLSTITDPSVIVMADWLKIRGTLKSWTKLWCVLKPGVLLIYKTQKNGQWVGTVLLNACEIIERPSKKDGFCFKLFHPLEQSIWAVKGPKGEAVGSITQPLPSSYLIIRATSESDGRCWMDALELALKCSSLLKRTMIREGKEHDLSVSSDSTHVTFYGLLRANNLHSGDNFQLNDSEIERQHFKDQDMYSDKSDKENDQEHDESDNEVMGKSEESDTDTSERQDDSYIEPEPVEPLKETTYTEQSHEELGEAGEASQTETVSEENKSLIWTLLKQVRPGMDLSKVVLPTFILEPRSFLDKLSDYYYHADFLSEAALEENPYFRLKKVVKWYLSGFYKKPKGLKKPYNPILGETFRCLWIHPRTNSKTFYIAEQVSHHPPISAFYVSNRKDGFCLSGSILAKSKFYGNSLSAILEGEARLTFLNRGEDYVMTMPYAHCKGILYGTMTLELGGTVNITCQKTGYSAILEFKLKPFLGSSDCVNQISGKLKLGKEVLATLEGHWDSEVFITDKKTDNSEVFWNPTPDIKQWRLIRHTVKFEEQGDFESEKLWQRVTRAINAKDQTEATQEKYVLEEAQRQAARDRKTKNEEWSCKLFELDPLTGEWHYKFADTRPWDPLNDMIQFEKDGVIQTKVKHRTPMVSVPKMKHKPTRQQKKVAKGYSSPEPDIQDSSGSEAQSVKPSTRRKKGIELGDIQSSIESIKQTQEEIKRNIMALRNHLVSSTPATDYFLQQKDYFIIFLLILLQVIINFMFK
Sequence of UniProt Q9BPX3 (Q9BPX3 whole entry, looked up): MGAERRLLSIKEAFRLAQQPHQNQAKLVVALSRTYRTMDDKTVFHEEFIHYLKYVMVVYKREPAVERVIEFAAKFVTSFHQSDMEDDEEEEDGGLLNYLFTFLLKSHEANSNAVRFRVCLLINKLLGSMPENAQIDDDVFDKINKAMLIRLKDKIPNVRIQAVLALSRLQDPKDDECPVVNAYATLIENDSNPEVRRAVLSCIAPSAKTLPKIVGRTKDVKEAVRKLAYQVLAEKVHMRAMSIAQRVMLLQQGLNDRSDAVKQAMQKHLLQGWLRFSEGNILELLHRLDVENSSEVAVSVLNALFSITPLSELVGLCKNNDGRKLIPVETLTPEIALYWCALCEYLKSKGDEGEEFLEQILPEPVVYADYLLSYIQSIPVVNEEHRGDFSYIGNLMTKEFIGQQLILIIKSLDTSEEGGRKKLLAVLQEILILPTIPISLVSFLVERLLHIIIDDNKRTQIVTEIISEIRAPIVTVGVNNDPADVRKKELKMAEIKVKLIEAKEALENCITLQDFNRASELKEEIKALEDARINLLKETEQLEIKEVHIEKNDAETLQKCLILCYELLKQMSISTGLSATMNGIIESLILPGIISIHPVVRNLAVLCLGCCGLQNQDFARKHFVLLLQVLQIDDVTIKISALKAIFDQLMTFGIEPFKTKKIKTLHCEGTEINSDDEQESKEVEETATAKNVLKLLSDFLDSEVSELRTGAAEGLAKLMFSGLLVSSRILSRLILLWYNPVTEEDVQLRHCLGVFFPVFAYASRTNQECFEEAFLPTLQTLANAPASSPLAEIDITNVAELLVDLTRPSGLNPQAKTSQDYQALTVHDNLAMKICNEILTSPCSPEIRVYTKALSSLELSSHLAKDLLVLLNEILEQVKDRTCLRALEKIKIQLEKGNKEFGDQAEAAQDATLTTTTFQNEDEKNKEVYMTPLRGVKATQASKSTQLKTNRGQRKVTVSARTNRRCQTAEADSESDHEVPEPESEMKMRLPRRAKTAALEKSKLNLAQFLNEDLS
Sequence of UniProt Q9BUB5 (Q9BUB5 whole entry, looked up): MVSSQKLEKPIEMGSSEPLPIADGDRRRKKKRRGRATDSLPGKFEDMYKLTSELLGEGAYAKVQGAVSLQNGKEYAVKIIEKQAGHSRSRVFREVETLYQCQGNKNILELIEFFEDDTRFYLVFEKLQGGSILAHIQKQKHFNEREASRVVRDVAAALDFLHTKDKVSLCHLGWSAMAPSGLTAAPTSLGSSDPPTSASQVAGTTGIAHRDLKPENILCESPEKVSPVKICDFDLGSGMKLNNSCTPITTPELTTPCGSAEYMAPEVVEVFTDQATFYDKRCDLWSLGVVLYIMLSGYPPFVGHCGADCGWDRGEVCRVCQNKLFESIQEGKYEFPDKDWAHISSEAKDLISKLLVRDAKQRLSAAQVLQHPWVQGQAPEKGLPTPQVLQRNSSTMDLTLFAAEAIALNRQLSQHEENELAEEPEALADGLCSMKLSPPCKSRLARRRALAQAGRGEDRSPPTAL

Take NQO1 (UniProt P15559): the log2 fold change was 0.075 in experiment [1]; -0.023 in experiment [2]; 0.032 in [3]; 0.025 in experiment [4]; -0.049 with Nexturastat A; 0.027 with vemurafenib. For the same target, the log2 fold change in [5] is -0.007; in [6], 0.039; with givinostat, -0.01; in the experiment with barasertib, 0.036; in experiment [7], 0.011; in the experiment with volasertib, 0.057. Also, the log2 fold change is 0.276 (active) in experiment [8]; 0.083 with epoxomicin; 0.159 in [9]; -0.064 in experiment [10]; -0.005 in [11]; 0.013 with rosiglitazone. Moreover, the log2 fold change in experiment [12] is 0.356 (active); in experiment [13] it was 0.046.

Regarding NCAPG (UniProt Q9BPX3), the log2 fold change was 0.086 in [1]; -0.074 in [2]; 0.027 in experiment [3]; 0.038 in experiment [4]; 0.011 with Nexturastat A; 0.056 in the experiment with vemurafenib. Also, the log2 fold change in [5] is 0.091; in experiment [6], 0.064; with givinostat, 0.081; in the experiment with barasertib it was 0.064; in experiment [7] it was -0.105; with volasertib, -0.506 (active). The log2 fold change in [8] is 0.059; with epoxomicin, 0.023; in experiment [9], -0.002; in experiment [10], 0.003; in experiment [11] it was 0.04; with rosiglitazone, 0.066. For the same target, the log2 fold change in experiment [12] is 0.004; in experiment [13] it was 0.092.

On to MKNK1 (UniProt Q9BUB5), for which the log2 fold change was -0.008 in experiment [1]; -0.051 in experiment [2]; 0.03 in [3]; 0.115 in experiment [4]; -0.094 with Nexturastat A; 0.021 in the experiment with vemurafenib. For the same target, the log2 fold change was 0.035 in experiment [5]; 0.022 in experiment [6]; 0.012 with givinostat; 0.033 with barasertib; -0.148 in experiment [7]; -0.183 in the experiment with volasertib. For the same target, the log2 fold change in experiment [8] is -0.025; with epoxomicin, 0.018; in experiment [9] it was -0.023; in [10], -0.101; in [11], 0.009; in the experiment with rosiglitazone, 0.036. Besides, the results for the log2 fold change in experiment [12] and in experiment [13] were -0.095 and -0.006, respectively.

Regarding OSBPL8 (UniProt Q9BZF1), the log2 fold change in experiment [1] was 0.209; in [2], 0.011; in [3] it was 0.009; in [4], -0.027; in the experiment with Nexturastat A, 0.109; with vemurafenib, 0.074. The log2 fold change is 0.035 in experiment [5]; 0.309 in experiment [6]; -0.03 with givinostat; 0.094 in the experiment with barasertib; -0.068 in experiment [7]; -0.026 with volasertib. Besides, the log2 fold change was 0.062 in [8]; -0.118 with epoxomicin; 0.271 in [9]; 0.061 in experiment [10]; 0.055 in experiment [11]; 0.031 in the experiment with rosiglitazone. Further, the log2 fold change is 0.09 in experiment [12] and -0.114 in experiment [13].
